# Reference: PubChem BioAssay AID1508601 (ICCB-Longwood Screening Facility, Harvard Medical School, 2020)
# The campaign covered roughly 5,700 compounds. About 85 (1%) were called active. Rule as the data show it: active = p53-positive nuclei above about 36% (passing the limit was not always enough); inactive = the rest. The entries come from a sample that favours actives as a whole.
# Tests used:
# [1] = p53 stabilisation in HPV-positive human cells, imaging, p53-positive nuclei imaging, 24 h, 48 h (AID 1508601); conditions: 24/48 h
# [2] = molecular target: Cellular tumor antigen p53 (Homo sapiens) (UniProt P04637); experiment: as above; conditions: 24/48 h, stronger effect = higher value
# [3] = measured here: cell number at 24 h, Library stock concentration: 80 uM
# [4] = measured here: cell number at 24 h, Library stock concentration: 400 uM
# [5] = measured here: cell number at 24 h, Library stock concentration: 2 mM
# [6] = measured here: cell number at 24 h, Library stock concentration: 10 mM
# [7] = measured here: cell number at 24 h, concentration not given here
# [8] = measured here: cell number at 48 h, Library stock concentration: 80 uM
# [9] = measured here: cell number at 48 h, Library stock concentration: 400 uM
# [10] = measured here: cell number at 48 h, Library stock concentration: 2 mM
# [11] = measured here: cell number at 48 h, Library stock concentration: 10 mM
# [12] = measured here: cell number at 48 h, concentration not given here
# [13] = Library stock concentration: 80 uM
# [14] = Library stock concentration: 400 uM
# [15] = Library stock concentration: 2 mM
# [16] = Library stock concentration: 10 mM
# [17] = measured here: p53 positive nuclei at 24 h, Library stock concentration: 80 uM
# [18] = measured here: p53 positive nuclei at 24 h, Library stock concentration: 400 uM
# [19] = measured here: p53 positive nuclei at 24 h, Library stock concentration: 2 mM
# [20] = measured here: p53 positive nuclei at 24 h, Library stock concentration: 10 mM
# [21] = measured here: p53 positive nuclei at 24 h, concentration not given here
# Chain of Cellular tumor antigen p53 (Homo sapiens) (P04637 whole entry, looked up): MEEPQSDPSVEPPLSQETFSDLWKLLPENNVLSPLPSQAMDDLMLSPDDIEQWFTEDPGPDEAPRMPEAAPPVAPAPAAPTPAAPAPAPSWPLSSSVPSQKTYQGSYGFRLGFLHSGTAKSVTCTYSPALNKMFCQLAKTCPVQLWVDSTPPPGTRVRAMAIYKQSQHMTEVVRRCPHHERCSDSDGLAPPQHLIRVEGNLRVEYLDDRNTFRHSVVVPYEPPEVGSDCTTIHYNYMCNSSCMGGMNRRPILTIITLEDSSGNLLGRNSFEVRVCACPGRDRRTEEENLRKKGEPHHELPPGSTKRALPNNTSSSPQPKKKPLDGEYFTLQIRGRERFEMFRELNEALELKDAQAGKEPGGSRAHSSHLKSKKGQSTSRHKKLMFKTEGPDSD
smiles,measurement,setting,value
NC(=O)c1ccc(-c2nc(-c3ccc4c(c3)OCCO4)c(-c3ccccn3)[nH]2)cc1,"nuclei count, normalised",[1]; [3],108%
same,"nuclei count, normalised",[1]; [4],108%
same,"nuclei count, normalised",[1]; [5],103%
same,"nuclei count, normalised",[1]; [6],105%
same,"nuclei count, normalised",[1]; [7],114%
same,"nuclei count, normalised",[1]; [8],111%
same,"nuclei count, normalised",[1]; [9],111%
same,"nuclei count, normalised",[1]; [10],103%
same,"nuclei count, normalised",[1]; [11],99.9%
same,"nuclei count, normalised",[1]; [12],116%
same,"p53-positive nuclei, normalised",[2]; [13],0.102% (inactive)
same,"p53-positive nuclei, normalised",[2]; [14],0.159% (inactive)
same,"p53-positive nuclei, normalised",[2]; [15],-0.0937% (inactive)
same,"p53-positive nuclei, normalised",[2]; [16],0.066% (inactive)
same,"p53-positive nuclei, normalised",[2]; concentration not given here,-0.0133% (inactive)
same,"p53-positive nuclei, normalised",[2]; [17],-0.0114%
same,"p53-positive nuclei, normalised",[2]; [18],0.0817%
same,"p53-positive nuclei, normalised",[2]; [19],-0.00675%
same,"p53-positive nuclei, normalised",[2]; [20],0.138%
same,"p53-positive nuclei, normalised",[2]; [21],-0.0284%
c1nc(-c2ccc3c(c2)OCCO3)c2sccc2n1,"nuclei count, normalised",[1]; [7],74.2%
same,"nuclei count, normalised",[1]; [12],38.4%
same,"p53-positive nuclei, normalised",[2]; concentration not given here,68.7% (active)
same,"p53-positive nuclei, normalised",[2]; [21],3%
COc1nccnc1-c1ccc2c(c1)OCO2,"nuclei count, normalised",[1]; [7],115%
same,"nuclei count, normalised",[1]; [12],114%
same,"p53-positive nuclei, normalised",[2]; concentration not given here,-0.145% (inactive)
same,"p53-positive nuclei, normalised",[2]; [21],-0.0884%
CC=C1NC(=O)C2CSSCCC=CC(CC(=O)NC(C(C)C)C(=O)N2)OC(=O)C(C(C)C)NC1=O (stereo not given),"nuclei count, normalised","[1]; measured here: cell number at 24 h, Library stock concentration: 3.33 mM",45.3%
same,"nuclei count, normalised","[1]; measured here: cell number at 48 h, Library stock concentration: 3.33 mM",13.5%
same,"p53-positive nuclei, normalised",[2]; Library stock concentration: 3.33 mM,138% (active)
same,"p53-positive nuclei, normalised","[2]; measured here: p53 positive nuclei at 24 h, Library stock concentration: 3.33 mM",79.1%
OC1CCC(Nc2ncc3nc(Nc4c(F)cc(F)cc4F)n(C4CCOC4)c3n2)CC1 (stereo not given),"nuclei count, normalised",[1]; [3],108%
same,"nuclei count, normalised",[1]; [4],111%
same,"nuclei count, normalised",[1]; [5],106%
same,"nuclei count, normalised",[1]; [6],114%
same,"nuclei count, normalised",[1]; [8],111%
same,"nuclei count, normalised",[1]; [9],111%
same,"nuclei count, normalised",[1]; [10],112%
same,"nuclei count, normalised",[1]; [11],113%
same,"p53-positive nuclei, normalised",[2]; [13],0.0644% (inactive)
same,"p53-positive nuclei, normalised",[2]; [14],-0.0934% (inactive)
same,"p53-positive nuclei, normalised",[2]; [15],-0.0819% (inactive)
same,"p53-positive nuclei, normalised",[2]; [16],-0.265% (inactive)
same,"p53-positive nuclei, normalised",[2]; [17],0.0898%
same,"p53-positive nuclei, normalised",[2]; [18],-0.0608%
same,"p53-positive nuclei, normalised",[2]; [19],-0.051%
same,"p53-positive nuclei, normalised",[2]; [20],-0.0545%
O=C1SC(=Cc2ccc(OCc3cccc(B(O)O)c3)cc2)C(=O)N1Cc1ccc(F)cc1,"nuclei count, normalised",[1]; [3],110%
same,"nuclei count, normalised",[1]; [4],108%
same,"nuclei count, normalised",[1]; [5],110%
same,"nuclei count, normalised",[1]; [6],110%
same,"nuclei count, normalised",[1]; [8],102%
same,"nuclei count, normalised",[1]; [9],102%
same,"nuclei count, normalised",[1]; [10],109%
same,"nuclei count, normalised",[1]; [11],113%
same,"p53-positive nuclei, normalised",[2]; [13],0.073% (inactive)
same,"p53-positive nuclei, normalised",[2]; [14],0.243% (inactive)
same,"p53-positive nuclei, normalised",[2]; [15],0.131% (inactive)
same,"p53-positive nuclei, normalised",[2]; [16],-0.221% (inactive)
same,"p53-positive nuclei, normalised",[2]; [17],0.0618%
same,"p53-positive nuclei, normalised",[2]; [18],0.065%
same,"p53-positive nuclei, normalised",[2]; [19],0.123%
same,"p53-positive nuclei, normalised",[2]; [20],-0.0586%
CCN(CC)c1ccc(C=NNC(=O)c2ccc(O)cc2)cc1,"nuclei count, normalised","[1]; measured here: cell number at 24 h, Library stock concentration: 46 uM",111%
same,"nuclei count, normalised","[1]; measured here: cell number at 24 h, Library stock concentration: 278 uM",117%
same,"nuclei count, normalised","[1]; measured here: cell number at 24 h, Library stock concentration: 1.67 mM",121%
same,"nuclei count, normalised",[1]; [6],79.3%
same,"nuclei count, normalised","[1]; measured here: cell number at 48 h, Library stock concentration: 46 uM",116%
same,"nuclei count, normalised","[1]; measured here: cell number at 48 h, Library stock concentration: 278 uM",118%
same,"nuclei count, normalised","[1]; measured here: cell number at 48 h, Library stock concentration: 1.67 mM",118%
same,"nuclei count, normalised",[1]; [11],83.6%
same,"p53-positive nuclei, normalised",[2]; Library stock concentration: 46 uM,-0.325% (inactive)
same,"p53-positive nuclei, normalised",[2]; Library stock concentration: 278 uM,-0.186% (inactive)
same,"p53-positive nuclei, normalised",[2]; Library stock concentration: 1.67 mM,-0.0464% (inactive)
same,"p53-positive nuclei, normalised",[2]; [16],1.02% (inactive)
same,"p53-positive nuclei, normalised","[2]; measured here: p53 positive nuclei at 24 h, Library stock concentration: 46 uM",-0.151%
same,"p53-positive nuclei, normalised","[2]; measured here: p53 positive nuclei at 24 h, Library stock concentration: 278 uM",-0.0898%
same,"p53-positive nuclei, normalised","[2]; measured here: p53 positive nuclei at 24 h, Library stock concentration: 1.67 mM",0.0252%
same,"p53-positive nuclei, normalised",[2]; [20],0.906%
Nc1ccc(C(=O)O)c(O)c1 (tested in a mixture with another compound),"nuclei count, normalised",[1]; [7],95.8%
same,"nuclei count, normalised",[1]; [12],101%
same,"p53-positive nuclei, normalised",[2]; concentration not given here,0.284% (inactive)
same,"p53-positive nuclei, normalised",[2]; [21],0.00463%
CCC(C)C(NC(=O)C(C(C)CC)N(C)C(C)=O)C(=O)NC(C(=O)NC(CC(C)C)C(=O)[C@@]1(C)CO1)C(C)O (stereo not given in full),"nuclei count, normalised",[1]; [3],52.8%
same,"nuclei count, normalised",[1]; [4],48.9%
same,"nuclei count, normalised",[1]; [5],47.9%
same,"nuclei count, normalised",[1]; [6],45.3%
same,"nuclei count, normalised",[1]; [8],41.4%
same,"nuclei count, normalised",[1]; [9],39.9%
same,"nuclei count, normalised",[1]; [10],38.3%
same,"nuclei count, normalised",[1]; [11],35.1%
same,"p53-positive nuclei, normalised",[2]; [13],104% (active)
same,"p53-positive nuclei, normalised",[2]; [14],100% (active)
same,"p53-positive nuclei, normalised",[2]; [15],107% (active)
same,"p53-positive nuclei, normalised",[2]; [16],106% (active)
same,"p53-positive nuclei, normalised",[2]; [17],124%
same,"p53-positive nuclei, normalised",[2]; [18],125%
same,"p53-positive nuclei, normalised",[2]; [19],127%
same,"p53-positive nuclei, normalised",[2]; [20],125%
